# Screen size: about 420,000 compounds; about 50,000 (12%) were called active. Not shown: some 26% with an inconclusive outcome. What follows is part of a selection rich in actives, with near analogues and random picks from the rest. A number with no mark means an inactive call. Calls come from the whole dose curve; as a rule, active = well fitted inhibition curve with a large enough effect; inconclusive = small, poorly fitted or top-dose-only effect; inactive = flat fitted curve, though single readings scatter.
# Assay: qHTS for Inhibitors of human tyrosyl-DNA phosphodiesterase 1 (TDP1): qHTS in cells in presence of CPT; note: nearly all actives have a fitted effect of over 55% in size
# Details: chicken DT40 Tdp1-/-;hTDP1 cells + 20 nM CPT, ATP luminescence, 48 h; series mostly up to 46.2 µM; activity change, negative = growth inhibition: at the top concentration
# How it was run: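 Chicken DT40 Tdp1-/- cells complemented with human TDP1, 400 cells/well, exposed to compounds plus 20 nM camptothecin for at least 48 h at 37 C; viability read as ATP content by CellTiter-Glo luminescence.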
# % is set by controls: 0 for no effect and ±100 for the full control effect; potency is the fitted concentration of half-maximal effect.
Compound,"activity change, negative = growth inhibition [%]",Potency
COCCNC(=O)C1CCN(C(=O)C2CC(=O)N(c3ccc(C)cc3)C2)CC1 (configuration not stated),10.4,
O=C(CSc1nnc(Nc2ccccc2F)s1)NC1CCCC1,-19.6,
O=C(CN1CCN(S(=O)(=O)c2cccc(Cl)c2)CC1)N1CCCCC1,-12.1,
N/C(=N\OC(=O)N1c2ccccc2Sc2ccccc21)c1ccc(Br)cc1,,20.6 µM (active)
Cc1ccc(O)c(-c2cc(C(=O)NCc3ccccc3)[nH]n2)c1,0.134,
Cc1onc(-c2ccccc2)c1C(=O)N1CCOCC1,2.28,
O=C(NCCCN1CCCCCC1)C1CC(=O)N(C2CCCC2)C1 (configuration not stated),-2.68,
O=C(CCc1ccccc1)NCc1ccc2c(c1)CCN2C(=O)c1ccccc1,,10.3 µM (active)
CCc1ccc(S(=O)(=O)c2nnn3c2nc(N2CCN(CC)CC2)c2sccc23)cc1,0.519,
COc1ccc(F)c(CN2CCC3(CCC(CNC(=O)c4ccn(C)n4)O3)CC2)c1 (configuration not stated),7.32,
COC(=O)C(C)N=Cc1ccccc1 (configuration not stated),-12.3,
CCOC(=O)C1=C(CC)Nc2ccccc2N=C1NC(=O)c1cccc(S(=O)(=O)N2CCCC2)c1,-21.8,
CCOC(=O)[C@]12CCC=C1N(Cc1ccco1)C(=O)[C@H](CC(=O)N1CCSCC1)C2,-27.5,
O=S(=O)(c1ccc(F)cc1)N1CCN(Cc2ccccc2C(F)(F)F)CC1,-16,
Cc1cc2nn(-c3ccc(Cl)cc3)nc2cc1NC(=O)C(C)C,-6.45,
CCCCCC(=O)Nc1ccc(-c2cn3cccnc3n2)cc1,-3.88,
CC1OC(OCC2OC(Oc3c(-c4ccc(O)c(O)c4)oc4cc(O)cc(O)c4c3=O)C(O)C(O)C2O)[C@@H](O)C(O)C1O (some centres not stated),17.3,
Cc1ccc(S(=O)(=O)NCCC(c2ccccc2)c2ccccc2)cc1C(=O)O,7.68,
O=C(Nc1ccc(S(=O)(=O)N2CCOCC2)cc1)C1CCN(S(=O)(=O)c2ccc(Cl)cc2)CC1,,16.4 µM (active)
CCN=c1sc(C(=O)Nc2ccccc2)c(C)n1CC,2.49,
COc1cccc(-c2nc3nc(C)cc(C)n3c2NC2CCCCC2)c1,,18.4 µM (active)
CCOc1cc(/C=N/NC(=O)c2cccc(S(=O)(=O)N3CCOCC3)c2)ccc1OCC(=O)N(C)C,0.118,
CN(CC(=O)NC(=O)Nc1ccccc1F)Cc1ccccc1,-15.6,
COc1ccc(S(=O)(=O)NNC(=O)Nc2ccc(C)cc2)c(OC)c1,-12.3,
FC(F)Oc1ccccc1C1CC(c2ccc(Br)s2)Nc2ncnn21 (configuration not stated),,11.6 µM (active)
CCc1cnc2c(c1SCC(=O)N1CCC(C)CC1)c(=O)n(C)c(=O)n2C,,20.6 µM (active)

Compound,"activity change, negative = growth inhibition [%]",Potency
O=C(NCc1ccccc1Cl)C(=O)NCC1CCCN1S(=O)(=O)c1cccs1 (configuration not stated),-14.6,
Cc1ccc(OC(=O)c2c(C)nn(-c3ccccc3)c2C)cc1,4.83,
CN(Cc1ccccc1)S(=O)(=O)c1nnc(NC(=O)c2ccccc2F)s1,-20.1,
Cc1cc(C2=NNC(=Nc3ccc(S(=O)(=O)N4CCOCC4)cc3)SC2)c(C)n1CC1CCCO1 (configuration not stated),,5.17 µM (active)
CCOc1ccc(NC(=O)c2ccc(NC(=O)C3CCCO3)cc2)cc1 (configuration not stated),0.978,
CCCC12CN3CC(C)(CN(C1)C3c1ccccc1Cl)C2=O (configuration not stated),-3.88,
CN(C)S(=O)(=O)c1ccc(N/C=C(\[N+](=O)[O-])S(=O)(=O)c2ccccc2)cc1,0.564,
COc1ccc(OC)c2[nH]c(=O)c(CCNC(=O)C(C)(C)C)cc12,4.38,
O=C1CC2(CCN(C(=O)COc3ccc(F)cc3)CC2)Oc2ccccc21,-22.1,
CCCCN1C(N)=NC[C@@H]1Cc1ccccc1,,7.31 µM (active)
COc1ccc(OCC(=O)Nc2cc(C)c(Cl)cc2OC)c([N+](=O)[O-])c1,-1.34,
OC(COc1ccc2ccccc2c1)Cn1cncn1 (configuration not stated),4.84,
CC(=O)OCCOCn1cnn2c(=O)c(Br)c(C)nc12,1.1,
COc1ccc(NC(=O)CN(C)C(=O)c2n[nH]c3ccccc23)cc1,-7.97,
CC1(OC(=O)CCc2ccccc2)C(=O)C=C2C=C(c3ccc(C#N)cc3)N(CCc3ccccn3)C=C2C1=O (configuration not stated),-22.9,
CN1CCN(C(=O)c2ccc(-c3cc4nc(NCc5cccnc5)n(C)c(=O)c4s3)cc2)CC1,3.92,
O=C(CNS(=O)(=O)c1cccc(C(F)(F)F)c1)Nc1ccccc1F,-25,
CCc1ccc(NC(=O)NC(C)c2ccc3c(c2)OCO3)cc1 (configuration not stated),-12.2,
Cc1cc(C(=O)N2CCCC2(C)C(=O)O)c(C)o1 (configuration not stated),-14.8,
N/C(Cc1ccc([N+](=O)[O-])cc1)=N\OC(=O)C1CCCCC1,-20.7,
COc1ccc(S(=O)(=O)NC(=O)C2(C)CCN2C(=O)c2ccccc2CCc2ccccc2)cc1 (configuration not stated),3.04,
Cc1ccccc1S(=O)(=O)NC(=O)C1(C)CCN1C(=O)Cc1ccc(Cl)cc1Cl (configuration not stated),-20.6,
CN1CCN(NC(=O)c2ccc(S(=O)(=O)N3CCCCCC3)cc2)CC1,5.37,
CCOc1ccc(NC(=O)c2c(NC(=O)Cc3ccccc3)sc3c2CCCCC3)cc1,,18.4 µM (active)
CCOC(=O)C1(CCOC)CCN(Cc2ccc(C(=O)OC)cc2)CC1,5.25,
O=C(OCC(=O)N1CCc2ccccc21)c1ccc([N+](=O)[O-])cc1,,20.6 µM (active)

# Source: PubChem BioAssay AID686979 (National Center for Advancing Translational Sciences (NCATS), 2013)
